Laboratory results as given in PubChem BioAssay AID1159580 (chemical genetic matrix, 2015).
Hit rate of the full screen: of about 5,500 compounds, about 2,000 (36%) were called active. Another 18% or so got no clear call; they are omitted. Cut-off read from the data, not from the text of the source: active = normalized growth mostly below about 0.91 (no sharp cut-off); inconclusive = no clear call, values can overlap the other calls; inactive = mostly above about 0.92. The list shows a part of the results.

Assay: chemical genetic growth profiling, strain panel (AID 1159580);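 note: tested at 20 µM; growth read once vehicle control cultures reached saturation at 30 °C; 1 = growth at the plate median or of vehicle wells; lower values mean less growth of the strain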
Details: growth OD
[1] = S. cerevisiae deletion strains, locus YDL101C, strain DUN1, hits give low values
[2] = S. cerevisiae deletion strains, locus YHR030C, strain SLT2, hits give low values

Measured: normalized growth

Cc1onc(-c2c(F)cccc2Cl)c1C(=O)c1ccc(F)cc1
active: S. cerevisiae deletion strains, locus YLR262C, strain YPT6, hits give low values 0.787
inactive: S. cerevisiae deletion strains, locus YAL013W, strain DEP1, hits give low values 0.939 | S. cerevisiae deletion strains, locus YBR229C, strain ROT2, hits give low values 0.98 | [1] 0.991 | S. cerevisiae deletion strains, locus YDR150W, strain NUM1, hits give low values 0.963 | S. cerevisiae deletion strains, locus YEL061C, strain CIN8, hits give low values 0.979 | S. cerevisiae deletion strains, locus YGR078C, strain PAC10, hits give low values 0.973 | S. cerevisiae deletion strains, locus YGR229C, strain SMI1, hits give low values 0.969 | [2] 0.696 | S. cerevisiae deletion strains, locus YHR087W, strain rtc3, hits give low values 0.959 | S. cerevisiae deletion strains, locus YJL187C, strain SWE1, hits give low values 0.975 | S. cerevisiae deletion strains, locus YJR043C, strain POL32, hits give low values 0.956 | S. cerevisiae deletion strains, locus YJR075W, strain HOC1, hits give low values 0.937 | S. cerevisiae deletion strains, locus YKL190W, strain CNB1, hits give low values 0.974 | S. cerevisiae deletion strains, locus YLR039C, strain RIC1, hits give low values 0.807 | S. cerevisiae deletion strains, locus YLR058C, strain SHM2 (second series), hits give low values 0.987 | S. cerevisiae deletion strains, locus YLR085C, strain ARP6, hits give low values 0.8 | S. cerevisiae deletion strains, locus YML094W, strain GIM5, hits give low values 0.972 | S. cerevisiae deletion strains, locus YMR219W, strain ESC1, hits give low values 0.996 | S. cerevisiae deletion strains, locus YMR263W, strain SAP30, hits give low values 0.978 | S. cerevisiae deletion strains, locus YMR307W, strain GAS1, hits give low values 0.708 | S. cerevisiae deletion strains, locus YNL153C, strain GIM3, hits give low values 0.973 | S. cerevisiae deletion strains, locus YNL298W, strain CLA4 (second series), hits give low values 0.93 | S. cerevisiae deletion strains, locus YNL322C, strain KRE1, hits give low values 0.97 | S. cerevisiae deletion strains, locus YNR030W, strain Alg12, hits give low values 0.949 | S. cerevisiae deletion strains, locus YPL055C, strain LGE1, hits give low values 0.929 | S. cerevisiae deletion strains, locus YPL241C, strain CIN2, hits give low values 0.964 | S. cerevisiae deletion strains, locus YPR135W, strain CTF4, hits give low values 0.817 | S. cerevisiae strains, strain wild type, hits give low values 0.959

Cc1onc(-c2c(F)cccc2Cl)c1C(=O)ON=C1C2CC3CC(C2)CC1C3
inactive: S. cerevisiae deletion strains, locus YAR019C, strain CDC15, hits give low values 1.06 | [1] 0.97 | S. cerevisiae deletion strains, locus YDL132W, strain cdc53, hits give low values 1.06 | S. cerevisiae deletion strains, locus YDL214C, strain PRR2, hits give low values 0.955 | S. cerevisiae deletion strains, locus YDR052C, strain DBF4, hits give low values 0.997 | S. cerevisiae deletion strains, locus YDR054C, strain cdc34, hits give low values 1.04 | S. cerevisiae deletion strains, locus YDR477W, strain SNF1, hits give low values 0.965 | S. cerevisiae deletion strains, locus YER123W, strain YCK3, hits give low values 0.939 | S. cerevisiae deletion strains, locus YER133W, strain GLC7, hits give low values 0.979 | S. cerevisiae deletion strains, locus YFL009W, strain cdc4, hits give low values 1.06 | S. cerevisiae deletion strains, locus YFL029C, strain CAK1, hits give low values 1.07 | S. cerevisiae deletion strains, locus YFR019W, strain FAB1, hits give low values 0.967 | S. cerevisiae deletion strains, locus YFR028C, strain CDC14, hits give low values 1.02 | S. cerevisiae deletion strains, locus YGR040W, strain KSS1, hits give low values 0.953 | S. cerevisiae deletion strains, locus YGR052W, strain FMP48, hits give low values 0.974 | S. cerevisiae deletion strains, locus YGR092W, strain DBF2, hits give low values 0.982 | [2] 0.895 | S. cerevisiae deletion strains, locus YHR079C, strain IRE1, hits give low values 0.967 | S. cerevisiae deletion strains, locus YHR082C, strain KSP1, hits give low values 0.981 | S. cerevisiae deletion strains, locus YHR205W, strain SCH9, hits give low values 0.85 | S. cerevisiae deletion strains, locus YJL095W, strain BCK1, hits give low values 0.968 | S. cerevisiae deletion strains, locus YJL128C, strain PBS2, hits give low values 1.01 | S. cerevisiae deletion strains, locus YJL157C, strain FAR1, hits give low values 0.95 | S. cerevisiae deletion strains, locus YJR016C, strain ILV3, hits give low values 1.04 | S. cerevisiae deletion strains, locus YJR066W, strain TOR1 (second series), hits give low values 0.924 | S. cerevisiae deletion strains, locus YJR066W, strain TOR1, hits give low values 0.98 | S. cerevisiae deletion strains, locus YKL048C, strain ELM1, hits give low values 0.968 | S. cerevisiae deletion strains, locus YKL067W, strain YNK1, hits give low values 0.974 | S. cerevisiae deletion strains, locus YKL101W, strain HSL1, hits give low values 0.94 | S. cerevisiae deletion strains, locus YKL203C, strain TOR2, hits give low values 0.969 | S. cerevisiae deletion strains, locus YLR133W, strain CKI1, hits give low values 0.951 | S. cerevisiae deletion strains, locus YLR403W, strain SFP1, hits give low values 0.894 | S. cerevisiae deletion strains, locus YML070W, strain DAK1, hits give low values 0.934 | S. cerevisiae deletion strains, locus YMR205C, strain PFK2 (second series), hits give low values 0.971 | S. cerevisiae deletion strains, locus YMR277W, strain FCP1, hits give low values 1.06 | S. cerevisiae deletion strains, locus YNL020C, strain ARK1, hits give low values 0.955 | S. cerevisiae deletion strains, locus YNL183C, strain NPR1, hits give low values 0.917 | S. cerevisiae deletion strains, locus YNL207W, strain RIO2, hits give low values 1.03 | S. cerevisiae deletion strains, locus YNL307C, strain MCK1 (second series), hits give low values 0.953 | S. cerevisiae deletion strains, locus YOL078W, strain AVO1, hits give low values 1.05 | S. cerevisiae deletion strains, locus YOL136C, strain PFK27, hits give low values 0.933 | S. cerevisiae deletion strains, locus YOR061W, strain CKA2, hits give low values 0.965 | S. cerevisiae deletion strains, locus YOR119C, strain RIO1, hits give low values 0.976 | S. cerevisiae deletion strains, locus YOR231W, strain MKK1, hits give low values 0.9 | S. cerevisiae deletion strains, locus YPL031C, strain PHO85, hits give low values 0.975 | S. cerevisiae deletion strains, locus YPL153C, strain RAD53, hits give low values 0.959 | S. cerevisiae deletion strains, locus YPL204W, strain HRR25, hits give low values 0.931 | S. cerevisiae deletion strains, locus YPL256C, strain CLN2, hits give low values 0.866 | S. cerevisiae deletion strains, locus YPR106W, strain ISR1, hits give low values 1.04 | S. cerevisiae deletion strains, locus YPR111W, strain DBF20, hits give low values 1.06 | S. cerevisiae deletion strains, strain NNK1, hits give low values 1.03 | S. cerevisiae deletion strains, strain TSCII, hits give low values 1.04
active: S. cerevisiae deletion strains, locus YBL105C, strain PKC1, hits give low values 1.11 [resistant] | S. cerevisiae deletion strains, locus YBR135W, strain CKS1, hits give low values 1.09 [resistant] | S. cerevisiae deletion strains, locus YBR136W, strain MEC1, hits give low values 1.08 [resistant] | S. cerevisiae deletion strains, locus YBR160W, strain CDC28, hits give low values 1.08 [resistant] | S. cerevisiae deletion strains, locus YDL017W, strain CDC7, hits give low values 1.08 [resistant] | S. cerevisiae deletion strains, locus YDL028C, strain MPS1, hits give low values 1.08 [resistant] | S. cerevisiae deletion strains, locus YDL108W, strain KIN28, hits give low values 1.09 [resistant] | S. cerevisiae deletion strains, locus YDR226W, strain ADK1, hits give low values 1.06 [resistant] | S. cerevisiae deletion strains, locus YFR003C, strain YPI1, hits give low values 1.09 [resistant] | S. cerevisiae deletion strains, locus YIL147C, strain SLN1, hits give low values 1.1 [resistant] | S. cerevisiae deletion strains, locus YKL193C, strain SDS22, hits give low values 1.08 [resistant] | S. cerevisiae deletion strains, locus YLR113W, strain HOG1, hits give low values 0.816 | S. cerevisiae deletion strains, locus YMR001C, strain CDC5, hits give low values 1.07 [resistant] | S. cerevisiae deletion strains, locus YNL006W, strain LST8, hits give low values 1.1 [resistant] | S. cerevisiae deletion strains, locus YNL161W, strain CBK1, hits give low values 1.08 [resistant] | S. cerevisiae deletion strains, locus YNL222W, strain SSU72, hits give low values 1.1 [resistant] | S. cerevisiae deletion strains, locus YOR329C, strain SCD5, hits give low values 1.1 [resistant] | S. cerevisiae deletion strains, locus YPL209C, strain IPL1, hits give low values 1.09 [resistant] | S. cerevisiae deletion strains, locus YPR025C, strain CCL1, hits give low values 1.1 [resistant]
